Screening results: PubChem, several laboratories
Hits are enriched below; roughly 3.5% of the tested compounds scored in any of these assays.
Bim-Mcl-1: human Bim-Mcl-1 interaction inhibition; Q07820; Bead-based flow cytometry, Bim peptide-Mcl-1 binding; inhibition, % at 10 µM; hit rate 0.1% among 190,000; AID 1009; in the data active = inhibition above about 40%;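 note: 0% = no compound tracer wells and 100% = peptide blocker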
Target sequence (Q07820 whole entry, looked up): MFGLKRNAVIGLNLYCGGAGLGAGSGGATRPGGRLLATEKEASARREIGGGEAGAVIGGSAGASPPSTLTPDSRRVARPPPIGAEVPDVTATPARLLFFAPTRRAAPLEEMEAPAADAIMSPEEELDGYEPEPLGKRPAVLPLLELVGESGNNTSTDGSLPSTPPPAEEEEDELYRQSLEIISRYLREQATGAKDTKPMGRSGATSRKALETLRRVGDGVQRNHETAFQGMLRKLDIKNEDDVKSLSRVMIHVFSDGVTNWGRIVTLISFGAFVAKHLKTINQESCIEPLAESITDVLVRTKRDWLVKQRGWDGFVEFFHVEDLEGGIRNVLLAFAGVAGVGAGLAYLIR
14-3-3 Bad PPI: disrupts binding of bovine 14-3-3 zeta to phospho-Bad peptide; inhibition, % at 21.7 µM; hit rate 0.71% among 220,000; TR-FRET 14-3-3zeta/Dy647-pBad peptide displacement, 1 h; P63103;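 active = inhibition above about 70%, limit read from the data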;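 note: 0% = full 14-3-3 plus peptide FRET controls and 100% = background without 14-3-3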
Target sequence (P63103 whole entry, looked up): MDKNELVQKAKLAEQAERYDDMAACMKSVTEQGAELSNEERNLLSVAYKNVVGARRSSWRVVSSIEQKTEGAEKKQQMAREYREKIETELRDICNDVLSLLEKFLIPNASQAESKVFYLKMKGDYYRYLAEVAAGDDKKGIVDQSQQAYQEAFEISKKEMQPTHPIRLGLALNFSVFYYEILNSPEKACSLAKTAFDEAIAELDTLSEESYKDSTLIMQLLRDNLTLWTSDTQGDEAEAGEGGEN
eIF4E-4G inh: inhibitors of eIF4E and eIF4G interaction in translation initiation; TR-FRET eIF4E-eIF4GI(517-606) binding, 2 h; inhibition, % at 21.7 µM; hit rate 0.37% among 220,000; AID 782;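 active = inhibition above about 30%, limit read from the data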;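 note: 0% = full FRET control wells and 100% = background wells lacking eIF4GI fragment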
Mcl1 Bid PPI: disrupts binding of human Mcl-1 to Bid peptide; inhibition, % at 21.7 µM; TR-FRET Mcl-1/Bid-Dy647 peptide binding, 1536-well; hit rate 0.97% among 220,000; Q07820;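 active = compounds that cut the binding signal by more than half at the single screening dose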;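 note: His-tagged Mcl-1 with europium anti-His antibody binding Bid BH3 peptide; 0% = Mcl-1 plus peptide wells and 100% = peptide-only wells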
Mcl1-Noxa inh: Mcl-1/Noxa interaction inhibition; TR-FRET Mcl-1/Noxa peptide binding, 2 h; hit rate 1.5% among 220,000; Q07820; inhibition, % at 21.7 µM; AID 1022;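 active = compounds that cut the protein-peptide binding signal by more than 50% relative to plate controls in a single-dose test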;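 note: His-tagged Mcl-1 with rhodamine Noxa BH3 peptide and terbium anti-His antibody; 0% = Mcl-1 plus Noxa peptide wells and 100% = peptide-only wells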
Hck-Nef inh: human Hck-Nef kinase inhibition | Recombinant Hck-YEEI plus Nef, Z-Lyte FRET kinase assay | inhibition, % at 20 µM | hit rate 0.68% among 220,000 | P08631;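 active = Hck-Nef kinase inhibition above about 50%, limit read from the data; inactive = inhibition below that limit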;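 note: 0% = DMSO with Hck plus Nef and 100% = Hck alone without Nef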
Numbers without * were called inactive; . = no result shown; [ ] = another dose, or the depositor's remark.

SMILES | Bim-Mcl-1 | 14-3-3 Bad PPI | eIF4E-4G inh | Mcl1 Bid PPI | Mcl1-Noxa inh | Hck-Nef inh
O=[N+]([O-])c1cc(Br)cc(C=Nc2ccc3c(c2)OCO3)c1O | . | 16.1 | 9.3 | 0.4 | 54.6* | 39.8
O=S1(=O)CC/C(=N/Nc2ccccn2)c2cc(F)ccc21 | . | -9.7 | 1.8 | -7.0 | 7.6 | 8.0
O=[N+]([O-])c1ccccc1-c1ccc(/C=N/n2cnnc2)o1 | -2.0 | 2.7 | -0.3 | -31.2 | 18.0 | 2.0
O=C(O)C(O)c1ccco1 (stereo unspecified) | -2.0 | 15.7 | 22.3 | -25.1 | 67.3* | 25.1
CSc1nc(C)cc(OCC(=O)n2nc(C)cc2C)n1 | 1.0 | -2.6 | -4.5 | 99.2* | 8.9 | 0.7
Cc1ccc2nc(/C(C#N)=C/c3ccc(-c4cccc([N+](=O)[O-])c4)o3)[nH]c2c1 | 0.0 | 39.1 | 29.0 | 36.2 | 79.9* | 24.3
CCn1c(COc2cccc(C)c2C)nnc1SCC(=O)Nc1cc(C)on1 | 0.0 | -11.3 | -2.8 | -9.2 | 18.4 | 0.5
CC1CCN(C(c2cccs2)c2nnnn2Cc2ccccc2)CC1 (stereo unspecified) | -1.0 | 79.2* | 11.1 | 20.5 | 10.5 | -25.9
Cc1ccc(C(=O)C2C(=O)c3ccccc3C2=O)cc1 | -3.0 | 81.8* | 9.2 | 6.2 | 9.7 | 0.9
CCC(c1nnnn1C1CCCC1)N1CCN(c2ccccc2F)CC1 (stereo unspecified) | -1.0 | 9.3 | -0.6 | -8.2 | -0.9 | -0.1
Cc1cc(C)c2c(=O)n(CC(=O)N3CCC(N4CCCCC4)CC3)sc2n1 | -2.0 | 17.2 | 7.5 | -52.5 | 46.1 | 0.7
O=C(COC(=O)C1=COCCO1)NC1CCCCCCC1 | -4.0 | -5.4 | -0.4 | -13.0 | 17.7 | 19.4
CCOC(=O)c1nnn(-c2nonc2N)c1CSc1ccccc1 | -2.0 | -13.8 | 9.3 | 52.0* | 6.1 | 3.3
COc1ccc(CCNC(=S)NCc2ccc(Cl)c(Cl)c2)cc1OC | 1.0 | -12.8 | -8.6 | -15.3 | 15.1 | -13.7
CCCC(C)NCC(=O)Nc1ccccc1-c1ccccc1 (stereo unspecified) | -3.0 | 72.3* | -6.5 | 22.0 | 16.4 | 3.4
Cc1ccc(C)c(N(CC(=O)NC2CCCC2)C(=O)c2cc3cc4cc(C)ccc4nc3s2)c1 | 0.0 | -1.5 | 2.0 | -15.4 | 19.1 | 0.4
Cc1ccc(C(=O)Nc2nc(-c3ccc([N+](=O)[O-])cc3)cs2)o1 | -1.0 | 62.2 | 11.3 | 56.3* | 65.2* | 3.7
COc1ccc(Cl)c(N2CCN(CCCNC(=O)Nc3ccc(C)cc3)CC2)c1 | 0.0 | -4.2 | -2.3 | 4.5 | 75.0* | -0.1
Cc1n(C)c2cc(Cl)ccc2[n+]1Cc1ccccc1 | 0.0 | 31.0 | 7.8 | -25.6 | 16.1 | 10.7
CCOc1ccc(NC(=O)c2ccc(F)c(S(=O)(=O)N3CCN(c4ccccn4)CC3)c2)cc1 | 0.0 | 75.1* | 2.1 | -16.1 | 14.1 | -1.0
CCCCc1nc(SCc2ccc([N+](=O)[O-])cc2)n[nH]1 | -4.0 | -4.1 | -0.7 | 3.7 | 2.8 | 16.5
COc1ccc(NC(=O)c2cc3cc(OC)ccc3oc2=N)cc1 | -4.0 | 4.3 | -2.9 | 16.2 | 8.3 | -4.7
NNc1nc(N)c2c(n1)-c1ccccc1CC21CCCC1 | -2.0 | 81.6*[fluorescence artefact?] | 5.3 | -64.3 | -64.1 | 5.3
C[N+]1(CCC(=O)c2ccccc2)CCCCC1 | -3.0 | -0.4 | -0.7 | 56.3* | -11.8 | -9.6
N#Cc1nc(COc2ccc(Br)cc2)oc1N1CCN(Cc2ccccc2)CC1 | -6.0 | 7.4 | 5.1 | -26.0 | 7.7 | 2.2
SMILES | Bim-Mcl-1 | 14-3-3 Bad PPI | eIF4E-4G inh | Mcl1 Bid PPI | Mcl1-Noxa inh | Hck-Nef inh
OCCN1CCN(CC(O)COc2ccc(-c3ccccc3)cc2)CC1 (stereo unspecified) | 0.0 | 84.2* | 5.8 | 33.9 | 22.1 | 1.5
COc1ccc(C2c3ccc(O)cc3Oc3ncn4nc(-c5cccnc5)nc4c32)cc1OC (stereo unspecified) | . | -6.3 | 0.6 | -41.4 | -1.8 | 2.1
CCOC(=O)C1CCN(c2c(NCCCN(CC)Cc3ccccc3)c(=O)c2=O)CC1 | -3.0 | 0.5 | 4.2 | -18.7 | 71.5* | -0.5
Nc1nc(Nc2cccc(Cl)c2)nc(NCCO)c1[N+](=O)[O-] | . | -2.4 | 0.3 | -16.3 | 0.4 | 41.4
Cc1cc(=O)[nH]c(N/N=C/C2=C(N3CCOCC3)C(=C\c3ccc(Cl)cc3)/CC2)n1 | -3.0 | 16.6 | 4.2 | 31.8 | 55.7* | 1.2
CCOc1cccc(CNc2ccc(O)cc2)c1OCc1ccc(Cl)cc1 | 2.0 | -3.0 | 8.3 | -99.1 | 12.7 | -1.6
CN(C1=C(NC(=O)c2ccccc2)C(=O)c2ccccc2C1=O)C1CCS(=O)(=O)C1 (stereo unspecified) | -3.0 | -16.9 | 13.3 | -52.1 | 35.9 | 2.2
O=C(COc1ccc(S(=O)(=O)N2CCCC2)cc1Cl)NC1CC1 | -1.0 | -2.6 | -1.2 | 95.2* | 8.7 | 0.7
CN(C)c1ccc(NC(=O)CN2CCC(N3CCCCC3)CC2)cc1 | 0.0 | 74.9* | -5.2 | -17.4 | 34.5 | 2.5
O=[N+]([O-])c1ccc(S(=O)(=O)N2CCN(Cc3c[nH]c4ccccc34)CC2)cc1 | 0.0 | 78.7* | -1.2 | 26.1 | 11.0 | 2.2
CCO[C@@H]1OC(C(=O)N2CCN(Cc3ccccc3)CC2)=C[C@H](C2CC2)[C@H]1CCCO | -3.0 | -0.2 | -2.9 | 86.7* | 42.2 | 9.4
COC(=O)CSc1nnc(-c2cccc(NC(=O)c3ccc(C)cc3)c2)n1C | -2.0 | 37.3 | 71.8* | 2.6 | -4.5 | 1.5
CSC(=NCc1cccnc1)NS(=O)(=O)c1cccs1 | 3.0 | -7.0 | 1.8 | 71.4* | -15.4 | 0.2
O=C(Cc1ccccc1)NCCc1ccc(Cl)cc1Cl | -2.0 | -20.4 | -0.4 | -12.2 | 25.4 | 1.3
CCOC(=O)c1cc(-c2ccco2)nc2c1c(C)nn2-c1ccccc1 | 5.0 | -14.7 | -5.3 | 14.5 | 56.1* | 2.6
O=C(O)CCCCCN1C(=O)/C(=C\c2ccncc2)SC1=S | -3.0 | 8.1 | -0.6 | -42.3 | 0.2 | -3.0
CN(C)CCCNCC(=O)Nc1ccccc1N1CCOCC1 | -6.0 | 34.5 | 2.1 | 61.6* | 0.7 | 7.9
CCN(CC)CCN1C(=O)C(=O)/C(=C(/O)c2c(C)[nH]c(C(=O)OC)c2C)C1c1ccc(C)o1 (stereo unspecified) | . | 2.4 | -1.0 | -34.4 | 0.4 | 3.4
CCN=C(N/N=C/c1ccc([N+](=O)[O-])cc1)SC | 0.0 | 64.6 | 30.5*[fluorescence artefact?] | 14.4 | 28.9 | -1.3
COc1ccc(N2CCN(C(=O)CNS(=O)(=O)c3ccc(C)cc3)CC2)cc1 | 3.0 | -17.4 | 5.4 | -36.2 | 5.4 | 20.8
COc1ccc(OC)c(-c2csc(NC(=O)Cn3[nH]c(=O)c4ccccc4c3=O)n2)c1 | -4.0 | 9.4 | 42.1* | -14.1 | 42.3 | 17.4
Cc1ccc(-n2nnnc2SCC#N)cc1 | -1.0 | 71.4* | -1.1 | -13.0 | 8.4 | -52.2
CCN(CC)c1ccc(/C=N/NC(=O)c2ccc([N+](=O)[O-])cc2)cc1 | -3.0 | -14.6 | 0.5 | -1.3 | -0.8 | 25.8
CCCCC(=O)Nc1ccc(C(N)=O)cc1 | 0.0 | -4.8 | -0.9 | -13.7 | 2.2 | 0.8
CCc1cc2c3c(c(=O)oc2cc1O)CCCC3 | 1.0 | -2.2 | 2.3 | -9.4 | 11.6 | 91.4*
